This is a sample that favours compounds with a hit; in the whole collection about 3% have one here.
Shn3 inh set2: reduction of Shn3 3'UTR firefly luciferase signal, primary screen, Schnurri-3 inhibitor project, cell-based, Clone20 osteoblasts, set 2. Clone20 osteoblast Shn3 3'UTR firefly luciferase, 24 h. inhibition, % at 12.5 µM. hit rate 0.52% among 360,000;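 active = mean inhibition of at least 75% with every replicate also reaching 75%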;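 note: 0% = median of neutral control wells and 100% = pilot-screen positive control compound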
EWS-Fli block: EWS/Fli-driven NR0B1 reporter inhibitors, primary screen, A673 cells, NR0B1 luciferase, luminescence, MLPCN library. AID 651661, 2012. hit rate 0.67% among 350,000. viability-normalised. inhibition, % at 12.6 µM;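 active = mean inhibition of at least 50% after viability correction, with every replicate also passing that limit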;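 note: firefly luciferase signal divided by Alamar Blue viability fluorescence both relative to DMSO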
ABHD5-PLIN5 inh: ABHD5-PLIN5 interaction inhibitors, primary screen, cell lysate, split luciferase complementation, luminescence; Split G. princeps luciferase complementation, 4 h; hit rate 0.78% among 360,000; inhibition, % at 4 µM; Perilipin-5 (Homo sapiens) + 1-acylglycerol-3-phosphate O-acyltransferase ABHD5 (Homo …; AID 602281, 2012;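 active = inhibition above the mean inhibition across every tested compound plus 3 SD, cut at about 22% in these data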;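 note: 0% = DMSO only wells and the 100% control is not disclosed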
Target sequence (Q00G26 whole entry, looked up): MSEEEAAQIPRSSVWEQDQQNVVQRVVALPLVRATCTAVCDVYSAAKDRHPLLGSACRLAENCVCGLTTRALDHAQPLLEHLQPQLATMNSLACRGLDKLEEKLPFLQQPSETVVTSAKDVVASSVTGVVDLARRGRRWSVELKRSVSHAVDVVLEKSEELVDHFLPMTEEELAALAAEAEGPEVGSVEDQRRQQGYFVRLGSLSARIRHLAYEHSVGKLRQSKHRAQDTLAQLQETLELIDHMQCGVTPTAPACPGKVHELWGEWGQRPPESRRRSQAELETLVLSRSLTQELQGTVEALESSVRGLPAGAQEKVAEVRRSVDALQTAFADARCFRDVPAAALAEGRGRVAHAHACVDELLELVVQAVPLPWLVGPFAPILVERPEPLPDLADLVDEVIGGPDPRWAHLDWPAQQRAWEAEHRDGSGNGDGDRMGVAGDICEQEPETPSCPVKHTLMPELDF
Target sequence (Q8WTS1 whole entry, looked up): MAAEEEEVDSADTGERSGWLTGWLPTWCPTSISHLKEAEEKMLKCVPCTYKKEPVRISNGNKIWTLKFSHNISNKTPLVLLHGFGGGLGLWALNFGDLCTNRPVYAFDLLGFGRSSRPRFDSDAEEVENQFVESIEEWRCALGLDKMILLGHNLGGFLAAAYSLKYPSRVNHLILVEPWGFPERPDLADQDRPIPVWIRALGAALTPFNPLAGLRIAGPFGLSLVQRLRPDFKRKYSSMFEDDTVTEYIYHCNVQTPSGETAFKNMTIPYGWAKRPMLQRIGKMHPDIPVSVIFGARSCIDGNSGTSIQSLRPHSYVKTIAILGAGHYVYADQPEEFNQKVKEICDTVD
PAX8 reporter: inhibitors of PAX8-driven TPO luciferase reporter, primary screen, RMG-I cells, single concentration; SteadyGlo, 24 h; inhibition, % at 12.6 µM; hit rate 1.2% among 360,000;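 active = mean replicate inhibition at least 60% with every replicate also reaching 60%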;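 note: luciferase light reporting Pax8 driven TPO promoter activity; plate controls were median of neutral control wells for no effect and mitoxantrone controls for full effect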
Peg3 prom inh: Peg3 promoter-driven luciferase inhibitors, primary screen, cell-based, HeLa, luciferase luminescence. HeLa PEG-Prom luciferase reporter, overnight. inhibition, % at 20 µM. hit rate 1.7% among 360,000. AID 588405, 2011;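 active = inhibition of at least 50% at 20 µM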
TRPM1 prom inh: inhibitors of MITF-dependent TRPM1 promoter reporter, primary screen, cell-based, SK-MEL-5, single point, luciferase; SK-MEL-5 TRPM1 promoter luciferase, 24 h; AID 488899, 2010; hit rate 0.83% among 330,000; inhibition, % at 12.5 µM;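 active = mean inhibition across replicates of 60% or more, whatever share of single replicates reaches that level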
* marks the source's active call; other numbers are inactive results; . = no result given; ! = a repeat was not active.

SMILES	Shn3 inh set2	EWS-Fli block	ABHD5-PLIN5 inh	PAX8 reporter	Peg3 prom inh	TRPM1 prom inh
CN(C)CC(=O)N[C@@H]1C=C[C@@H](CC(=O)NCc2ccc(Cl)cc2)O[C@@H]1CO	.	-5	.	-18	.	.
CCCNC(=O)C[C@H]1CC[C@@H]2[C@@H](COc3ccc(NC(=O)Nc4cccc(C)c4)cc3C(=O)N2C)O1	.	-3	.	4	.	.
COc1ccccc1OCC(=O)Nc1cccc(S(=O)(=O)NC2=NCCCCC2)c1	5	-1	6	5	-2	2
C/C=C/c1ccc([C@@H]2[C@@H](CO)N(C(=O)CN(C)C)C23CN(C(=O)C2CCC2)C3)cc1	.	-1	.	-1	.	.
COc1ccc(C(=O)N(C)C(C)c2nccs2)cc1OC1CCN(C(C)=O)CC1 (stereo not drawn)	13	5	6	-8	-8	.
CS(=O)(=O)N1CCN(c2ccc(NC(=O)c3ccc([N+](=O)[O-])o3)cc2)CC1	97*	43	1	71*	104*	75*
COCC(=O)N(C)C[C@H]1Oc2cc(-c3ccc(C#N)cc3)ccc2S(=O)(=O)N([C@H](C)CO)C[C@@H]1C	.	9	.	-19	.	.
COc1cccc(-c2ccc3c(c2)[C@@H]2[C@@H](CCN2C(=O)CC2CC2)[C@H](CO)N3C)c1	.	-4	.	67*	.	.
CO[C@@H]1CN(C)C(=O)c2ccc(NC(=O)NC3CCCCC3)cc2OC[C@@H](C)N(CCc2ccccc2)C[C@H]1C	.	7	.	66*	.	.
CC12C(=O)N(c3nccs3)C(=O)C1(C)C1CCC2O1 (stereo not drawn)	-12	8	16	-10	1	.
COc1ccc(NC(=O)N(C)C[C@H]2Oc3c(NC(=O)c4cnccn4)cccc3C(=O)N([C@@H](C)CO)C[C@H]2C)cc1	.	-11	.	.	.	.
CO[C@H]1CC[C@@H]2CCN(C)C(=O)[C@@H](C)[C@H](OC)CN(C)C(=O)c3cc(C#N)ccc3OC[C@H]1O2	.	-13	.	8	.	.
CCC(C)(C)c1ccc(OCCCC[n+]2ccccc2)c(C(C)(C)CC)c1	81	27	20	88*	93*	100*
O=C(NNC(=O)C12CC3CC(CC(C3)C1)C2)c1ccccn1	-15	20	1	54	60*	49
Cc1ccc(-c2nc(-c3ccncc3)no2)c(Cl)c1	-19	56*	-3	-34	-80	-10
COc1cc(-c2cnc3c(NC=O)cc(-c4ccc(S(C)(=O)=O)cc4)cn23)cc(OC)c1OC	6	42	3	62*	23	.
C[C@@H]1CN([C@@H](C)CO)C(=O)Cc2cc(NC(=O)CCCN(C)C)ccc2O[C@H]1CN(C)Cc1ccc(C(F)(F)F)cc1	.	.	.	10	.	.
CCCN1C[C@@H](C)[C@@H](OC)CN(C)C(=O)c2cc(NC(=O)COC)ccc2OC[C@@H]1C	.	0	.	-15	.	.
COc1ccc2nc(C)cc(N/N=C/c3cccc(OC)c3O)c2c1	11	68*	9	95*	111*	82*
O=C(C[C@@H]1CC[C@H](NC(=O)C2CCC2)[C@H](CO)O1)NCC1CC1	.	1	.	14	.	.
O=C(/C=C/c1ccco1)Nc1nc(-c2ccccn2)cs1	-24	-3	12	-54	-155	0
NNC(=O)c1[nH]c2ccc(Cl)cc2c1-c1ccccc1	6	17	-11	66*	30	6
CCCNC(=O)N[C@@H]1CC[C@@H](CC(=O)NC2CCC2)O[C@H]1CO	.	10	.	8	.	.
COc1cccc(CNC(=O)COC(=O)c2nc(Cl)c(Cl)c(Cl)c2Cl)c1	12	27	0	7	90*	33
C[C@@H]1CN([C@H](C)CO)C(=O)c2cc(NS(=O)(=O)c3ccccc3)ccc2O[C@@H](C)CCCCO[C@@H]1CN(C)Cc1ccc(Cl)c(Cl)c1	.	16	.	102*!	.	.
SMILES	Shn3 inh set2	EWS-Fli block	ABHD5-PLIN5 inh	PAX8 reporter	Peg3 prom inh	TRPM1 prom inh
CC[C@@]1(O)C(=O)OCc2c1cc1n(c2=O)Cc2cc3c(CN(C)C)c(O)ccc3nc2-1	53	63*	5	102*	37	79*
C[C@@H]1CCCCO[C@@H](CN(C)CC2CC2)[C@H](C)CN([C@@H](C)CO)C(=O)c2cc(NS(=O)(=O)c3ccc(Cl)cc3)ccc2O1	.	-5	.	-11	.	.
N/C(Cc1ccc(Cl)cc1)=N\OC(=O)c1ccc2ccccc2c1	-15	.	2	.	105*	-13
C[C@@H]1CN([C@H](C)CO)C(=O)c2cc(NC(=O)NC3CCCCC3)ccc2O[C@@H]1CN(C)C(=O)Nc1ccc(C(F)(F)F)cc1	.	-6	.	8	.	.
COc1ccc(C2=CC(=O)CC(c3ccc(OC)cc3)C2)cc1 (stereo not drawn)	-22	-20	0	-11	-77	-28
Cc1ccc2c(c1)c1ccc3c(c1n2C)C(=O)C=CC3=O	95*	40	5	2	107*	93*
Nc1ccc(O)c2c1C(=O)c1ccccc1C2=O	-8	-66	1	.	-76	11
Oc1ccc2ccccc2c1CNc1cnc2ccccc2c1	-3	.	22*	.	-32	6
C/C=C/c1ccc([C@@H]2[C@@H](CO)N(C(=O)C3CCOCC3)C23CN(C(=O)NC(C)C)C3)cc1	.	1	.	4	.	.
CC1=C(C(=O)N2CCC=CC2=O)Cc2ccccc21	.	12	.	95*	.	.
C[C@@H]1CN([C@H](C)CO)C(=O)CCCn2cc(nn2)CO[C@H]1CN(C)Cc1ccc(O)cc1	.	9	.	.	.	.
COc1ccc(NC(=O)N(C)C[C@H]2Oc3ccc(NC(=O)Nc4ccccc4)cc3CC(=O)N([C@H](C)CO)C[C@H]2C)cc1	.	-4	.	.	.	.
CC(=O)N[C@H]1[C@H](OCc2ccccc2F)O[C@H](COC(C)=O)[C@@H](OC(C)=O)[C@@H]1OC(C)=O	.	1	-1	17	7	2
Cc1ccc(-c2nn(CC(=O)NCc3cc(-c4nn(C)c(=O)c5ccccc45)ccc3C)c(=O)c3ccccc23)cc1	81	.	-3	-8	70*	82*
